Pf Dd2 growth: blocks in vitro growth of P. falciparum Dd2; P. falciparum Dd2 growth, SYBR Green, 72 h; Potency, µM (highest dose often 28.9 µM), actives largely listed as inhibitors; 120,000 tested, 4.3% active; AID 1347417; active means well fitted inhibition curve with a large enough effect; further: nearly all actives have a fitted effect of over 65% in size
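Infected erythrocytes (Dd2, 0.3% parasitemia, 2.5% hematocrit final) are added to compound in RPMI-1640/Albumax II medium, grown 72 h at 37C in low oxygen, then lysed with saponin/Triton-X containing SYBR Green and read by fluorescence.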
Of the large screens only hits and unclear results are named; the others gave an inactive call. The sample as a whole holds a higher share of hits than the screen did.

Cc1nc(-c2ccc(F)cc2)cc([C@H]2CN3CC[C@H]2C[C@@H]3CNC(=O)c2ccco2)n1	none
Cc1nc2ncnn2c(C)c1CCC(=O)N1C[C@@H](N)C[C@H]1C(=O)NC(C)C	none
O=C(Nc1cccc(C(F)(F)F)c1)O[C@@H]1CO[C@H]2[C@@H]1OC[C@@H]2NC(=S)Nc1ccc(Cl)cc1	none
O=S(=O)(NC[C@H]1C[C@@H]2CCN1C[C@@H]2CN1CCCCC1)c1ccccc1	none
CN1C(=O)C2(CCN(C(=O)CCC3CCCCC3)CC2)c2ccccc21	Pf Dd2 growth 5µM
O=C(C[C@H]1NC(=O)c2ccccc2NC1=O)Nc1ccc(C(F)(F)F)cc1	none
COCC1CN(Cc2cccc(OC(F)(F)F)c2)CC12CCNCC2 (centres undefined)	Pf Dd2 growth 1.3µM
CCCCOc1ccc(-c2nonc2NC(=O)c2ccco2)cc1	none
COc1cc(Cl)c(C)cc1NC(=O)CN1C(=O)NC(c2ccc(Cl)cc2)C2=C1COC2=O (centres undefined)	none
CSc1cccc(NC(=O)NC[C@H]2C[C@@H]3CCN2C[C@@H]3CN2CCSCC2)c1	Pf Dd2 growth 10µM
CCOC(=O)C1CCN(c2c(C(=O)c3ccc(OC)cc3)cnc3ccccc23)CC1	Pf Dd2 growth 8.9µM
COc1cccc(N2C(=O)NC(=NC3CCCC3)C23CCCN(Cc2ccsc2)C3)c1 (centres undefined)	Pf Dd2 growth 8.9µM
CCc1nncn1C1CCN(C(=O)c2nn(C)c3ccccc23)C1 (centres undefined)	none
O=C(NC1CCCCCC1)c1ccc2c(c1)sc1nc(-c3ccccc3)cn12	Pf Dd2 growth 10µM
Fc1ccccc1CN1CCNc2cc(Nc3ccccc3)ncc2C1	none
COCCCN1CC2(CCN(CC(=O)N3CCNCC3)CC2)CC1=O	none
COCCC(=O)N1CCC2(CC1)C(=O)N(C)c1ccccc12	none
COCCN1C(=O)CS(=O)C12CCN(S(=O)(=O)c1ccc(F)cc1)CC2 (centres undefined)	none
Cc1ccnc(C(NC(=O)CCc2cc3n(n2)CCCNC3)C2CC2)c1 (centres undefined)	none
Cc1ncoc1C(=O)N1CCCCCCNC(=O)CC1	none
Cn1c(=O)c2c(nc(SCC(=O)Nc3ccccc3)n2Cc2ccccc2F)n(C)c1=O	none
O=C(NCC1CC1)C1CCCN(c2nc3ncccc3o2)C1 (centres undefined)	none
Cc1cccc(CNC(=O)c2oc3c(c2C)-c2nn(Cc4cccc(Cl)c4)cc2CC3)c1	none
CCc1ccc(NC(=O)CC2C(=O)N(c3ccc(C)cc3)C(=O)N2C2CCCC2)cc1 (centres undefined)	Pf Dd2 growth 11µM
COCC1CN(Cc2cccnc2)CC12CCNCC2 (centres undefined)	none
Clc1cccc(Nc2cnc3ccc(N4CCOCC4)nn23)c1	none
Fc1ccc(CN2CCOC[C@H]2c2ncc(-c3ccc(Cl)s3)[nH]2)cc1	Pf Dd2 growth 11µM
COc1cccc(CCn2ccnc2-c2cc3n(n2)CCCNC3)c1OC	none
COc1ccc(NC2=C(c3ccc(C(F)(F)F)cc3)C(=O)c3ccccc32)cc1	Pf Dd2 growth 0.45µM
O=C1CCC2(CNC(=O)c3ccoc3)CCC=C2N1 (centres undefined)	none
CC(C)(C)CN1CCOC[C@H]1c1ncc(-c2ccc(F)cc2F)[nH]1	none
O=C(c1ccccc1OCC1CCCN(C(=O)c2n[nH]c3ccccc23)C1)N1CCOCC1 (centres undefined)	none
CC(C)CC(=O)NC1CCCc2c1[nH]c1c(Cl)cccc21 (centres undefined)	none
COCCNC(=O)C(NC(=O)c1ccccc1Cl)C1CCN(C(=O)c2ccccc2)CC1 (centres undefined)	none
Cc1ccc(-n2ncc(C(=O)Nc3ccc4c(c3)OCO4)c2C2CCN(C(=O)OC(C)(C)C)CC2)cc1	none
FC(F)(F)c1ccccc1CN1CCC2(CC1)CC(c1ccccc1)=NO2	none
COc1cccc(C(=O)N2C(C(=O)NCc3ccccc3F)COC23CCC(C)CC3)c1 (centres undefined)	none
N#Cc1cccc(C(=O)N2CCN(C(=O)c3nnn4c3COC(c3ccccc3)C4)CC2)c1 (centres undefined)	none
COCc1cc(C[C@@H]2C[C@H](NC(=O)c3ccco3)C2(C)C)no1	Pf Dd2 growth 10µM
Cc1cc2c(c(=O)n(-c3ccccc3)c(=O)n2CC(=O)Nc2ccccc2C(F)(F)F)n1C	none
Clc1ccc(CCNc2nc3ccccc3c3nc(-c4ccccc4)nn23)cc1	none
Cc1ccccc1-c1nccc2c(=O)cc(N3CCOCC3)oc12	none
O=C(COc1ccccc1)NCc1ccc2c(c1)CCN2C(=O)c1ccc(Cl)cc1	none
O=C(CC(c1ccccc1)c1ccccc1Cl)N(Cc1cccnc1)C1CC1 (centres undefined)	Pf Dd2 growth 13µM
COc1ccc(CCNC(=O)CCCn2c(=O)c3ccccc3n(CC(=O)Nc3cc(Cl)ccc3C)c2=O)cc1OC	none
CCc1nc2c(NC(=O)NCc3ccc(OC)cc3)cccn2n1	none
OCCc1cc(CC2(N(CC3CC3)CC3CC3)COC2)no1	none
COCCN1CCC(CN(Cc2ccncc2)C(=O)[C@@H]2C[C@@H]3C=C[C@H]2C3)CC1	none
Cn1nc2n(c1=O)CCN(C(=O)c1cscn1)CC2	none
O[C@@H]1C[C@@H](c2nnc3n2CCN(Cc2ccc4c(c2)CCO4)C3)N(Cc2ccccc2)C1	none
COC(=O)[C@@H]1Cc2c([nH]c3ccccc23)[C@H]2C[C@@H](NCCNC(C)=O)C[C@@H](c3ccccc3)N21	none
Cc1cc(C(=O)N2CCC(c3noc(-c4ccccc4)n3)C2)n[nH]1 (centres undefined)	none
C=C[C@H]1CN2CC[C@H]1C[C@@H]2CNS(=O)(=O)c1ccc(Cl)cc1	none
Cc1ccc(F)cc1S(=O)(=O)N1CCC(n2cnnc2C(C)C)CC1	none
CCOc1ccc(CC(=O)N2[C@@H]3CC[C@H]2CC(NC(=O)c2ccncc2)C3)cc1 (some centres undefined)	none
Cc1cnc(CCNC(=O)c2cn(C)cn2)n1CC1CC1	none
O=C(CCC[C@@H]1[C@H]2CCCN3CCC[C@@H](CN1C(=O)c1cccnc1)[C@@H]23)NCCCN1CCCC1	none
O=C(c1cccc(F)c1)N1CC[C@H]2COC(=O)N2c2cc(F)ccc2C1	none
Cc1ccc(-n2ncc(C(=O)NCc3ccc4c(c3)OCO4)c2C2CCN(C(=O)OC(C)(C)C)CC2)cc1C	none
C[S+](=O)([O-])c1ccc(-c2nc(C(=O)NCCc3ccc(Cl)cc3)n3ccncc23)cc1	Pf Dd2 growth 8.9µM
COCC(=O)N[C@H]1C[C@@H](Cc2cc(CO)on2)C1(C)C	none
Cc1nc(-c2ccco2)cc([C@H]2CN3CC[C@H]2C[C@@H]3CNC(=O)c2cccs2)n1	Pf Dd2 growth 8.91µM
C=CCNC(=O)CCc1c(C)nn(-c2ccc(F)cc2)c1Oc1ccccc1OC	none
CNS(=O)(=O)c1ccc(CN2CCCC3(C2)CN(C)C(=O)O3)cc1 (centres undefined)	none
CCCN1C[C@@H](CO)[C@H](c2nc(CCOC)no2)C1	none
CCOc1ccc(-c2cn3c(n2)sc2cc(C(=O)NCCc4ccc(OC)cc4OC)ccc23)cc1	Pf Dd2 growth 5.6µM
N[C@H]1CN(C(=O)c2ccc(Cn3cnnn3)cc2)C[C@@H]1C1CC1	none

Source: PubChem BioAssay
